Among all 310,000 compounds or so, about 14,000 (4.5%) showed an effect of 50% or more. Effects have a minus sign here. The full list was thinned out, with strong results kept by preference.
These compounds were tested against human ether-à-go-go-related gene (hERG) potassium channel (human, UniProt Q12809) (assay: primary screen, population patch clamp on CHO cells stably expressing hERG; higher = less effect of the substance).
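Also: peak tail current of the secondary pulse compared with the same well before compound.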

Sequence of human ether-à-go-go-related gene (hERG) potassium channel (Q12809 whole entry, looked up): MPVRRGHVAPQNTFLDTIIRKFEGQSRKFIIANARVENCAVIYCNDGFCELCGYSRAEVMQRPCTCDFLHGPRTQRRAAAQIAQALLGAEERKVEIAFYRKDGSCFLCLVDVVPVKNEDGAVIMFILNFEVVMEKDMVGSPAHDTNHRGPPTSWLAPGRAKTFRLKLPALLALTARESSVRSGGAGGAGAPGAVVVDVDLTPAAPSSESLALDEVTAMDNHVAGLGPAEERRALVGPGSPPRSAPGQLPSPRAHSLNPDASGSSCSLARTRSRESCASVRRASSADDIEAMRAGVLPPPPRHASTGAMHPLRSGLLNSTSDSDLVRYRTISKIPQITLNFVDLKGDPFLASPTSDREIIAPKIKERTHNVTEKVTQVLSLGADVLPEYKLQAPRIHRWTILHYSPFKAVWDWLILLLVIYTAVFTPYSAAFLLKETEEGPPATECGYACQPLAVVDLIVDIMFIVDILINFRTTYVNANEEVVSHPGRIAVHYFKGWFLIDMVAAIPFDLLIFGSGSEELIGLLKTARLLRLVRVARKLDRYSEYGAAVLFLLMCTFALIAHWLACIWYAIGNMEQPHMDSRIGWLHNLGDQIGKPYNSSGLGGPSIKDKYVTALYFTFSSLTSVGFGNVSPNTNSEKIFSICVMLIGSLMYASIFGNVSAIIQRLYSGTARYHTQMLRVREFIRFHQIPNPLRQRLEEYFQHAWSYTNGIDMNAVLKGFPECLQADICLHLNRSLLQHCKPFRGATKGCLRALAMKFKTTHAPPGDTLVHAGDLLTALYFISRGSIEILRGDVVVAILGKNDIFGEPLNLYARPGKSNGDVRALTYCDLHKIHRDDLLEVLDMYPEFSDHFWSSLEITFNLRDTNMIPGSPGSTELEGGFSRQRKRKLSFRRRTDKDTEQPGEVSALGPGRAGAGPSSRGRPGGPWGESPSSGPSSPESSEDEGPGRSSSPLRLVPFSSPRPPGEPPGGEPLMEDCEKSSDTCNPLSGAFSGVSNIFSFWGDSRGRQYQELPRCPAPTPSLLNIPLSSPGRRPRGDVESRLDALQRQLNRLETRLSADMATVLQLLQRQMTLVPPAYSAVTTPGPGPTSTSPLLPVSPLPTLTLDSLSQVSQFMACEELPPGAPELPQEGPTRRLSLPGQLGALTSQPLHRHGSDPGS

Structure (SMILES) | hERG current change (%, negative = inhibition) at 10uM [%]
COc1ccc(NC(=O)CSc2nnc(-c3ccccc3)n2N)cc1 | -4.04
CCC(NC(=O)c1ccccc1NC(=O)c1ccccc1)C(=O)OC (centres unmarked) | 11.3
Fc1ccc(-c2cc(C(F)(F)F)n3ncnc3n2)cc1 | 26.8
COc1ccc(-n2c(CN3CCN(Cc4ccccc4)CC3)nc3ccc([N+](=O)[O-])cc3c2=O)c(OC)c1 | -51.1
O=C(CN1C(=O)NC2(CCCc3ccccc32)C1=O)N1CCN(C(=O)c2ccco2)CC1 (centres unmarked) | -34.3
O=C(C1CC1)N1CCN(c2ccc([N+](=O)[O-])cc2)CC1 | -61.8
Cc1cc(NC(=O)c2cccc3c2C(=O)N(C2CCCCC2)C3)ccc1Br | 13
O=C(Nc1ccc(-c2nc3ccccc3[nH]2)cc1)c1ccco1 | -18.4
CC(C)n1cnc2c(Nc3ccc(F)c(Cl)c3)nc(NCCO)nc21 | -39
COCCn1c(SCC(=O)Nc2ccccc2OC)nc2ccccc21 | -25.4
Clc1ccc2c(NCc3ccccn3)ccnc2c1 | -39.7
O=c1c2c(-c3ccc([N+](=O)[O-])cc3)csc2nc2n1CCCCC2 | -34.6
O=C1C2CCCN2C(=O)N1CCCN1CCN(c2ccc([N+](=O)[O-])cc2)CC1 (centres unmarked) | -68.3
COC(=O)C1=C(C)N(C)C(=O)NC1c1ccccc1 (centres unmarked) | -5.95
CCCn1c(=O)c(C(=O)Nc2ccccc2C(=O)OC)c(O)c2ccccc21 | 5.91
CCOC(=O)C1(Cc2ccccc2Cl)CCN(C(=O)CN2CCOC2=O)CC1 | 8.88
COc1cc(CNC(C)C23CC4CC(CC(C4)C2)C3)ccc1OCC(=O)NC(C)(C)C.Cl (centres unmarked) | -4.99
COc1ccccc1C(=O)Oc1ccc(N2C(=O)CCC2=O)cc1 | -0.543
COc1ccc(CN2CCCCCC2)cc1 | -10.9
COc1nnc(-c2ccc(C)c(S(=O)(=O)NCCO)c2)c2ccccc12 | -14.6
CCOC(=O)CC(=O)CSc1ncnc2c1oc1ccccc12 | 5.2
CCN(CC)CCNS(=O)(=O)c1ccc(Cl)cc1.Cl | -12.9
Brc1ccc(C=Nc2ccc3c(c2)OCCOCCOCCO3)s1 | -66.2

Structure (SMILES) | hERG current change (%, negative = inhibition) at 10uM [%]
Cl.OCCN1CCN(CC(O)COCCOc2ccc(Br)cc2)CC1 (centres unmarked) | -20.2
Cc1noc(C)c1CSCC(=O)Nc1ccc(S(C)(=O)=O)cc1 | 15.2
O=C(c1cccc(S(=O)(=O)N2CCCCC2)c1)N1CCCCC1 | 5.7
CCCNC(=O)CN(Cc1ccccc1F)S(=O)(=O)c1ccc(C)cc1 | -6.17
CCNC(=S)N/N=C(\C)c1cccc([N+](=O)[O-])c1 | -45.9
COc1ccccc1N1CCN(CCCC(=O)c2ccc(F)cc2)CC1 | -71.7
O=S(=O)(CCSc1ccc(C(F)(F)F)cn1)c1ccc(Cl)cc1 | 13
O=C(O)c1cccn2c(=O)c3ccccc3nc12 | 13.1
Cc1ccc(-c2ccc(=O)n(CCC(=O)N3CCN(c4ccccc4)CC3)n2)cc1 | -49.1
COc1cccc(CN(CC(=O)NCc2ccco2)C(=O)CNS(=O)(=O)c2ccccc2)c1 | -53.1
Cc1cccc(OCC(=O)Nc2cc(S(=O)(=O)N3CCCCC3)ccc2N2CCN(C)CC2)c1 | -63
CC(=O)N(Cc1cc(=O)[nH]c2ccccc12)c1cccc(C)c1 | -8.96
Cc1csc2nc(O)c(C(=O)NCCCc3ccccc3)c(=O)n12 | -20
COc1ccc(C(CNC(=O)c2cc3c(s2)CCC(C)C3)N2CCOCC2)cc1 (centres unmarked) | -54
Cc1c(NC(=O)CN2CCC(C(N)=O)CC2)cccc1[N+](=O)[O-] | 26.4
O=C(N/N=C/c1ccccn1)c1cc(Br)ccc1O | -54.9
COC(=O)c1cccc(NC(=O)CSc2nnc(C)n2C)c1 | 26
COc1ccccc1N(C)S(=O)(=O)c1ccc(C(=O)OCC(=O)NCc2cccs2)cc1 | 5.35
COc1ccc(CCNc2cc(C)nc3c(-c4ccc(Cl)cc4)c(C)nn23)cc1OC | 15.5
COc1ccc(CCN(Cc2cc3cc(C)ccc3[nH]c2=O)C(C)=O)cc1OC | -6.87
OCC1(Cc2cccc(Cl)c2)CCCN(Cc2ccc(F)c(F)c2)C1 (centres unmarked) | -51.2
COc1ccc2nc(C)cc(Nc3ccc(N4CCOCC4)cc3)c2c1.Cl | -60.9
C/C(=N/NC(=O)CN1CCN(Cc2ccccc2Cl)CC1)c1ccco1 | -25.4

Structure (SMILES) | hERG current change (%, negative = inhibition) at 10uM [%]
CCN(CC(=O)NCc1ccncc1)S(=O)(=O)c1ccccc1 | 5.51
COc1ccc(CCNC(=O)COC(=O)c2cc(=O)c3ccccc3o2)cc1 | -1.09
CC(OCC(O)CNCC1COc2ccccc2O1)c1ccc(Cl)cc1 (centres unmarked) | -22.7
Oc1ccc[nH+]c1SCc1ccccc1.[Br-] | 12.7
COCCNC(=O)/C(C#N)=C/c1c(N2CCN(c3ccccc3)CC2)nc2c(C)cccn2c1=O | 5.92
O=C(NCCN1CCc2ccccc2C1)C1CCN(S(=O)(=O)N2CCCCC2)CC1 | -53.8
O=C(NCc1cccnc1)NC(=O)c1ccc(Cl)cc1 | 3.09
CC(=O)N1c2ccc(S(=O)(=O)N3CCC(C(=O)NCc4ccc(N(C)C)cc4)CC3)cc2CC1C (centres unmarked) | 18.8
Cc1ccc(C)c(SCC(=O)NNC(=O)c2ccccc2)c1 | 9.78
O=C(NCC1CCCO1)c1cc(-c2ccc(Cl)cc2Cl)on1 (centres unmarked) | -9.68
Cc1noc(C)c1COc1cccc(C(=O)N(C)Cc2nc3ccccc3c(=O)[nH]2)c1 | -23.5
Cc1nnc2ccc(N3CCN(C(=O)c4ccccc4)CC3)nn12 | -0.844
Cc1ccc(CNC(=O)CCC(=O)Nc2nnc(C3CCCCC3)s2)cc1 | 17.6
CN(C)S(=O)(=O)c1ccc(C(=O)Nc2nnc(-c3cccs3)o2)cc1 | 31.7
CN(C)CCNC(=O)c1ccccc1-c1cc2ccccc2c(=O)o1 | -54.6
O=C(/C=C/c1ccc(N2CCOCC2)cc1)c1ccccc1 | -1.16
O=C(NCC(c1cccnc1)N1CCN(c2ccccc2)CC1)c1ccc2c(c1)OCO2 (centres unmarked) | -26.5
CC(=O)N1CCC(=NNC(=O)CSc2cc(C)c(Br)cc2C)CC1 | 6.38
O=C(Nc1ccc(S(=O)(=O)N2CCCC2)cc1)c1ccc(Br)o1 | 14.8
CC(C)=C1SC(N2CCN(c3cccc(C(F)(F)F)c3)CC2)=NC1=O | -2.7
CC(/C=N/NC(=O)c1c(Br)cnn1C)=C\c1ccccc1 | -13
Cc1cc(C)cc(NC(=O)CN2CCC(NC(=O)c3cccc(F)c3)CC2)c1 | -39
Cc1ccc2c(CC(=O)NCC3(N4CCOCC4)CCCCC3)coc2c1C | -25.5

Structure (SMILES) | hERG current change (%, negative = inhibition) at 10uM [%]
Cc1ccc(-n2ncc3c(SCC(=O)Nc4cc(C)on4)ncnc32)c(C)c1 | 17.9
O=[N+]([O-])c1ccc(N2CCCCC2)c(Cl)c1N1CCCCC1 | 3.77
Cc1c(C(C)O)nnn1-c1nonc1N (centres unmarked) | -2.42
Cc1ccc(N(Cc2ccccc2)C(=O)c2ccc(S(=O)(=O)N3CCOCC3)cc2)cc1 | -28.5
CC1CCN(CCCCOc2cccc(Br)c2)CC1.O=C(O)C(=O)O | -69
CC(NC1CCCCC1)C(O)C12CC3CC(CC(C3)C1)C2.Cl (centres unmarked) | -16.4
O=C(CCc1ccc(F)c(F)c1)NC1CCCN(Cc2ccc(Cl)cc2)C1 (centres unmarked) | -66
COc1ccc(/C=N/NC(=O)C(C)Sc2ccccn2)cc1[N+](=O)[O-] (centres unmarked) | -7.8
O=C(C1CCN(C2CCN(Cc3ccc4c(c3)CCO4)CC2)CC1)N1CCOCC1 | -26.6
O=C(CNC(=O)c1ccccc1)NCc1nc2ccccc2[nH]1 | 3.76
Cc1cccn2c(=O)c3cc(S(=O)(=O)c4ccc(Br)cc4)c(=N)n(C4CCCC4)c3nc12 | 9.92
COc1ccc2nc(SC)cc(C)c2c1 | 16.5
Cc1oc2c(c(C)cc3oc(=O)c(CC(=O)N[C@H](C(=O)O)C(C)C)c(C)c32)c1C | 15.2
Cn1c(CO)cnc1SCc1ccc(F)cc1 | 18.2
Cc1cc(C)cc(C(=O)NC(CC(N)=O)c2ccc(NCCN3CCCC3)c([N+](=O)[O-])c2)c1 (centres unmarked) | 10.5
COc1ccc(C(C)=O)cc1Cn1nc(C)c([N+](=O)[O-])c1C | 18.5
O=C(c1ccc(OC2CCN(Cc3ccccc3O)CC2)cc1)N1CCCCC1 | 3.29
CC(C)CCNc1nc(N2CCCC2)c2c(c1C#N)CCN(C)C2 | -58.5
COc1ccc([C@H]2CC(=O)C=C(c3ccccc3)C2)cc1OC | -3.04
Cn1c(=O)c2c(SCc3cccc(C(F)(F)F)c3)nc(-c3ccco3)nc2n(C)c1=O | -3.88

Reference: publication PMC4336329 (PLoS ONE, 2015)
